Records with an inconclusive call do not appear. Activity calls are given as the source filed them. Unless noted, the call rests on the fitted dose curve; in most records, active means well fitted curve in the direction sought with a large enough effect; inconclusive means small, poorly fitted or top-dose-only effect, or another doubt; inactive means no such curve, though single readings can be large; an effect the other way counts as inactive or inconclusive.
Key:
[1] = target: DNA polymerase III PolC-type (Bacillus subtilis (strain 168)) (UniProt P13267); assay: qHTS Validation Assay for the Inhibitors of DNA Replication in Gram-Positive Bacteria (AID 485295);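 further: PicoGreen fluorescence of double-stranded DNA made on primed circular M13 template; series mostly up to about 57 µM; 0% = DMSO wells and -100% = EDTA-quenched background wells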
Chain of DNA polymerase III PolC-type (Bacillus subtilis (strain 168)) (P13267 whole entry, looked up): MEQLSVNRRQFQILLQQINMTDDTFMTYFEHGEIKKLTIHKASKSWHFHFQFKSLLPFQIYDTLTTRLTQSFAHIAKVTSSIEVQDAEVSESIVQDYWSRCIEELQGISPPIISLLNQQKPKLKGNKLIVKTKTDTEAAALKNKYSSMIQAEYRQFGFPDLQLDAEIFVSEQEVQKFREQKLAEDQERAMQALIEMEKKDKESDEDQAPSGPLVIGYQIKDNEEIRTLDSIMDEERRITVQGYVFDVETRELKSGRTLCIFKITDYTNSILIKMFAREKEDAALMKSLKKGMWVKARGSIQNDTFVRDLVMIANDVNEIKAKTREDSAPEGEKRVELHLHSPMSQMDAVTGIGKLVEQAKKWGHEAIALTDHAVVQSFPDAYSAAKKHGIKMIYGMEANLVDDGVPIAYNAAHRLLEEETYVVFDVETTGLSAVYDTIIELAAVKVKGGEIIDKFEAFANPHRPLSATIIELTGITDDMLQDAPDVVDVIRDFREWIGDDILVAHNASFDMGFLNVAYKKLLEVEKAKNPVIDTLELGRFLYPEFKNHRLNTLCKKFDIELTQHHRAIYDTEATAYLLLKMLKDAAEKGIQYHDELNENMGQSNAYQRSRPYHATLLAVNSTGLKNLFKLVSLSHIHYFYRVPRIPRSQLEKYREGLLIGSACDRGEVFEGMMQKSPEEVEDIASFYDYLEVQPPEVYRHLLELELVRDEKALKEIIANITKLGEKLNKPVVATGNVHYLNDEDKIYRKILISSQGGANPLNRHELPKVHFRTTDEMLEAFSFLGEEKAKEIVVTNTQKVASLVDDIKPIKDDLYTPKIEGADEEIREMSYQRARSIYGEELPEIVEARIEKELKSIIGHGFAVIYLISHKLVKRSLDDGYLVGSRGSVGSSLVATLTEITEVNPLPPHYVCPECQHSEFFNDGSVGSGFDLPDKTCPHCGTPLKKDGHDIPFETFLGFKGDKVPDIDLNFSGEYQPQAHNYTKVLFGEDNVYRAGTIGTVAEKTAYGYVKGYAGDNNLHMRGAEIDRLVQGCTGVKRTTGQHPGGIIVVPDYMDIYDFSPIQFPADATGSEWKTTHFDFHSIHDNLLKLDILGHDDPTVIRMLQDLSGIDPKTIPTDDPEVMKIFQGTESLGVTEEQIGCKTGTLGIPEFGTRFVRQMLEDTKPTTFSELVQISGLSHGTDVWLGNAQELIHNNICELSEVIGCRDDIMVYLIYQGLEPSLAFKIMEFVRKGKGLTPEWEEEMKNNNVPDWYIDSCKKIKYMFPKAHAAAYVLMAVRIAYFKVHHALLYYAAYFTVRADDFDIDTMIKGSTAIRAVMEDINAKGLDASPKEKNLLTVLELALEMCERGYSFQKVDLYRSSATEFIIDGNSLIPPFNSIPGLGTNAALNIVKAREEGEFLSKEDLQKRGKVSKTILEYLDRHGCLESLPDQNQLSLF
Summary of the method: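 Reconstituted B. subtilis Pol III holoenzyme (PolC, beta clamp, SSB, primase) preincubated with compound, then M13Gori single-stranded circular template with dNTPs/NTPs added; room temperature reaction. Stopped with EDTA/PicoGreen; dsDNA fluorescence read, EDTA as full-inhibition control.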

[2] = target: Tumor susceptibility gene 101 protein (Homo sapiens) (UniProt Q99816); assay: qHTS Validation Assay for Iinhibitors of HIV-1 Budding by Blocking the Interaction of PTAP/TSG101 (AID 485342; calls by dose curve; further: 0% is about no effect)
Chain of Tumor susceptibility gene 101 protein (Homo sapiens) (Q99816 whole entry, looked up, the tested form may be a part): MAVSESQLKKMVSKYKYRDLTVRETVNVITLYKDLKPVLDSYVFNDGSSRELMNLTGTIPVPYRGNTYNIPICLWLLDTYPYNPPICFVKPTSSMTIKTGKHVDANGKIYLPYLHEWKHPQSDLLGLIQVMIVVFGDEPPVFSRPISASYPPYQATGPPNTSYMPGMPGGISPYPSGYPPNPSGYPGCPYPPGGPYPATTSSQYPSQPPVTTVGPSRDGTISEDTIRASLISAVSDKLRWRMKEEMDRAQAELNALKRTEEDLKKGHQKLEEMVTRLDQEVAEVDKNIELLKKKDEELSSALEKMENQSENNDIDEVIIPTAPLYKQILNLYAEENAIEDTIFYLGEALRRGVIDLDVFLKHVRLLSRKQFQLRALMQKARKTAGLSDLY
Summary of the method: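 Tsg101 binding domain (10 uM) with FITC-labeled PTAP peptide (50 nM) in HEPES pH 7.5 buffer, 20 min at r.t. with compounds. Binding measured by fluorescence polarization.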

[3] = qHTS Validation Assay to Find Inhibitors of Chronic Active B-Cell Receptor Signaling (AID 485345; active means well fitted curve in the direction sought with a large enough effect in the main read-out, with a control signal flat, not every such curve was filed as active;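 further: 0% = untreated basal cells and 100% = 10 µM MG-132 proteasome inhibitor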)
Summary of the method: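 TMD8 ABC-DLBCL cells stably carrying doxycycline-inducible IkappaBalpha–green luciferase fusion plus unfused red luciferase; compounds 46 uM to 3 nM, 4 h at 37C with doxycycline. Corrected green/red luminescence ratio normalized to 10 uM MG-132 and basal cell wells; curves fitted.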

[4] = target: Beta-2 adrenergic receptor (Homo sapiens) (UniProt P07550); assay: qHTS validation assay of beta-arrestin-biased ligands of beta2-adrenergic receptor (AID 485366); further: 0% is about no effect
Chain of Beta-2 adrenergic receptor (Homo sapiens) (P07550 whole entry, looked up): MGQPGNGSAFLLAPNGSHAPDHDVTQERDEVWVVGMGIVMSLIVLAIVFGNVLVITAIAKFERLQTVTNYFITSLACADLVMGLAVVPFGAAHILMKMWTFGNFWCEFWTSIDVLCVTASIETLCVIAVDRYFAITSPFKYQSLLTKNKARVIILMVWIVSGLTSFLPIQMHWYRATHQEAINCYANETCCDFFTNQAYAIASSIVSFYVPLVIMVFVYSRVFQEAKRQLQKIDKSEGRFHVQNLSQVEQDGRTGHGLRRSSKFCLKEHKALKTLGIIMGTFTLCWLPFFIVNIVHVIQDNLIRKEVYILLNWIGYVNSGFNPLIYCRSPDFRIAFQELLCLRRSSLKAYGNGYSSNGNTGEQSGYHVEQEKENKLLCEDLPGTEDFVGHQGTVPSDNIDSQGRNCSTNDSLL
Summary of the method: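 Tango cells (recombinant beta2-AR with recombinant beta-arrestin; recruitment releases tTA driving luciferase) were treated with compounds titrated up to 46 microM for 18 hr at 37 degrees C. Luminescence gave %Activity, and concentration-response curves were curve-classified.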

[5] = target: Thioredoxin reductase 1, cytoplasmic (Rattus norvegicus) (UniProt O89049); assay: qHTS Assay for Substrates of Mammalian Selenoprotein Thioredoxin Reductase 1 (TrxR1) (AID 488772);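 further: NADPH fluorescence in the first read after selenite addition and not the 8 min delta; series mostly up to about 57 µM; 0% is about no effect; a drop in NADPH fluorescence below the no-compound background marks a TrxR1 substrate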
Chain of Thioredoxin reductase 1, cytoplasmic (Rattus norvegicus) (O89049 whole entry, looked up): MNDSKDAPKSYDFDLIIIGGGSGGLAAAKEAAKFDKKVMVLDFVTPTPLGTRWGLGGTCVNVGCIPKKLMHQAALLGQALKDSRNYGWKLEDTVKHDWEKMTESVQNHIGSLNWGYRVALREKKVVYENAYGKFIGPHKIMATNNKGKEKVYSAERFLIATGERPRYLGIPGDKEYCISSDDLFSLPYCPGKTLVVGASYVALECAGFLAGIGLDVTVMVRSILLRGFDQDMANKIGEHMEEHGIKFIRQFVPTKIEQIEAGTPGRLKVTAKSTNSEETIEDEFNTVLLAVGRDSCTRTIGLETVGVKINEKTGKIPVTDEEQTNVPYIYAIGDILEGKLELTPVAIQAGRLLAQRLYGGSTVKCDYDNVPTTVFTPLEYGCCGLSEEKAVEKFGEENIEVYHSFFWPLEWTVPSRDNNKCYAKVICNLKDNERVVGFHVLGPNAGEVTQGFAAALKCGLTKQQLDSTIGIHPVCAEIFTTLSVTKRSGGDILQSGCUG
Summary of the method: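 Quantitative HTS in Tris-HCl buffer at pH 7.5 with EDTA and Tween-20, using rat TrxR1, 400 uM NADPH and 400 uM selenite (final). A fall in initial NADPH fluorescence relative to background marked substrate behaviour.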

[6] = target: Thioredoxin reductase 1, cytoplasmic (Rattus norvegicus) (UniProt O89049); assay: qHTS Assay for Inhibitors of Mammalian Selenoprotein Thioredoxin Reductase 1 (TrxR1) (AID 488773); settings: Potency: inhibition;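 further: drop in NADPH fluorescence over an 8 min run after selenite addition; series mostly up to about 57 µM; on the % scale 0 is the no-effect control and ±100 the full control effect; nearly all actives have a fitted effect of over 40% in size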
Summary of the method: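 Steps: enzyme (90 nM) plus NADPH (400 uM final), 5 min at ~22 deg C; compound added, 15 min; selenite (400 uM final) added; fluorescence followed for 8 min. Concentration-response curves derived from the normalized delta values.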

[7] = target: Flap endonuclease 1 (Homo sapiens) (UniProt P39748); assay: qHTS Validation Assay for the Inhibitors of Human Flap endonuclease 1 (FEN1) (AID 488816); further: on the % scale 0 is the no-effect control and ±100 the full control effect
Chain of Flap endonuclease 1 (Homo sapiens) (P39748 whole entry, looked up): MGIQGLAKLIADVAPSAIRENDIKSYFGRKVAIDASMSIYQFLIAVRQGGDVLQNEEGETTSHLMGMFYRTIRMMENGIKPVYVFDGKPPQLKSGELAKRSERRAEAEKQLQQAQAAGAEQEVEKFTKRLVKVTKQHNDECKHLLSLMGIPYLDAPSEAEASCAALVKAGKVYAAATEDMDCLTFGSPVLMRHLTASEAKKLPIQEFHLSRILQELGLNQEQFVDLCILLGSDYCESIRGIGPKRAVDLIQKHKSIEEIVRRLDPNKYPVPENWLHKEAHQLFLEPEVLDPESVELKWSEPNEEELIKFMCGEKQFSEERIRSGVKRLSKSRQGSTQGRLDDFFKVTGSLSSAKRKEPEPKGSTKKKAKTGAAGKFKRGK
Summary of the method: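 Human FEN1 (10 nM) preincubated 15 min at room temperature with compounds, then flap DNA substrate added at 50 nM final. Fluorescence read at 0 and 15 min; concentration-response fitted with four-parameter Hill equation.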

[8] = target: M-phase phosphoprotein 8 (Homo sapiens) (UniProt Q99549); assay: qHTS Validation Assay for Inhibitors for MPP8 Chromodomain Interactions with Methylated Histone Tails (AID 488949); further: top concentration of the series differs between compounds; on the % scale 0 is the no-effect control and ±100 the full control effect; nearly all actives have a fitted effect of over 55% in size
Summary of the method: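 MPP8 (50 nM) was pre-bound to 50 nM biotinylated H3(1-18)K9me3 peptide in PBS pH 7.4 with 0.01% Tween-20. Compounds were then added for 30 min at room temperature, and complex disruption was read by AlphaScreen with streptavidin donor and nickel-chelate acceptor beads.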

[9] = target: Chromobox protein homolog 1 (Homo sapiens) (UniProt P83916); assay: qHTS Validation Assay for Inhibitors of HP1-beta Chromodomain Interactions with Methylated Histone Tails (AID 488953); further: nearly all actives have a fitted effect of over 50% in size; further: potency means the concentration at half of the fitted maximal effect
Chain of Chromobox protein homolog 1 (Homo sapiens) (P83916 whole entry, looked up): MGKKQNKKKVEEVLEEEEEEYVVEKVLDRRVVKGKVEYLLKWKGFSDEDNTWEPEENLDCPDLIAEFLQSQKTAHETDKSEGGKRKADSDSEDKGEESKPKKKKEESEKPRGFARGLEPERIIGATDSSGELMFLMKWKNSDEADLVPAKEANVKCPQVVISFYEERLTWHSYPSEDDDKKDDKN
Summary of the method: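 50 nM HP1-beta + 50 nM biotin-H3(1-18)K9me3, PBS pH 7.4, 0.01% Tween-20, 30 min RT; compound added, 30 min RT; AlphaScreen beads 10 ug/mL final, 30 min dark; luminescence read.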

[10] = target: Methanococcus maripaludis chaperonin (MmCpn) (UniProt Q6LX38); assay: High-Throughput Screening for Modulators of Cytosolic Chaperonin Activity: MmCpn Primary Screen (AID 488978);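 further: 50 nM MmCpn enzyme hydrolysing 30 µM ATP at 37 °C; 0% is about no effect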
Summary of the method: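 MmCpn at 50 nM final was preincubated 5 min at RT with compound. ATP was then added at 30 uM final for 10 min at 37 C. ADP formed was detected by Transcreener HTRF (665/590 nm).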

[11] = target: Transient receptor potential cation channel subfamily V member 1 (Homo sapiens) (UniProt Q8NER1); assay: HTS Assay for Compounds that Act as Enhancers of the Vanilloid Receptor 1 (AID 488979); further: 0% is about no effect
Summary of the method: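 TRPV1 cells loaded with Fluo-8 calcium dye; compound added and Ca2+ signal (ex 480/em 520 nm) followed 3 min, then capsaicin at EC20 added and read 2 more min to detect enhancement.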

[12] = target: D(1A) dopamine receptor (Homo sapiens) (UniProt P21728); assay: HTS Assay for Allosteric Agonists of the Human D1 Dopamine Receptor: Primary Screen for Agonists (AID 488981); further: 0% is about no effect
Chain of D(1A) dopamine receptor (Homo sapiens) (P21728 whole entry, looked up): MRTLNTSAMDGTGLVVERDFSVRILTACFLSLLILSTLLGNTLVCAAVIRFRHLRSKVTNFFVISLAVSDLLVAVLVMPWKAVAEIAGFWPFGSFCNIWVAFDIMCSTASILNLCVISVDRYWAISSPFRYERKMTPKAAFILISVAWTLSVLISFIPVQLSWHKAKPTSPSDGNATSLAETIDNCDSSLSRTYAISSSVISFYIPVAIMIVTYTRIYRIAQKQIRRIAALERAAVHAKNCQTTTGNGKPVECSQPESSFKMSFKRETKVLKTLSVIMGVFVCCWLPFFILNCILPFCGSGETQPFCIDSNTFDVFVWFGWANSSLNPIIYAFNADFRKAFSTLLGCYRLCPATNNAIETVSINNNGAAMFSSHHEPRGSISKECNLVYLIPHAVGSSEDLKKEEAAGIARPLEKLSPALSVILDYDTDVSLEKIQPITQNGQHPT
Summary of the method: (§1)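 Tetracycline-induced HEK293 Trex D1 cells with forced coupling to calcium, loaded with no-wash calcium dye; kinetic fluorescence read 180 s after compound addition for agonism, then a further 180 s after an EC20 dopamine challenge for potentiation.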

[13] = target: D(1A) dopamine receptor (Homo sapiens) (UniProt P21728); assay: HTS Assay for Allosteric Agonists of the Human D1 Dopamine Receptor: Primary Screen for Potentiators (AID 488982); further: 0% is about no effect
Summary of the method: as §1

[14] = Validation screen for small molecules that induce genotoxicity in human embryonic kidney (HEK293T) cells expressing luciferase-tagged ELG1 (AID 493106); further: potency means the concentration at half of the fitted maximal effect
Summary of the method: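 Luminescence from an ELG1-luciferase fusion serves as the read-out, rising when genetic stress elevates ELG1 protein. HEK293T reporter cells (2,000 per well) received 23 nL compound, incubated 16 hr at 37 °C, then ONE-Glo for 30 min at room temperature.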

[15] = target: Thyrotropin-releasing hormone receptor (Homo sapiens) (UniProt P34981); assay: qHTS for Small Molecule Agonists and Allosteric Enhancers of Human TRH Receptor: Validation Screen for Agonists (AID 493127;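 active means calcium activation more than 3 SD above the typical response in the agonist read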;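 further: intracellular calcium rise by fluo-8 fluorescence before TRH EC20 addition; 0% is about no effect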); settings: TRH receptor agonist cell assay; at 2 µM; stronger effect = higher value
Chain of Thyrotropin-releasing hormone receptor (Homo sapiens) (P34981 whole entry, looked up): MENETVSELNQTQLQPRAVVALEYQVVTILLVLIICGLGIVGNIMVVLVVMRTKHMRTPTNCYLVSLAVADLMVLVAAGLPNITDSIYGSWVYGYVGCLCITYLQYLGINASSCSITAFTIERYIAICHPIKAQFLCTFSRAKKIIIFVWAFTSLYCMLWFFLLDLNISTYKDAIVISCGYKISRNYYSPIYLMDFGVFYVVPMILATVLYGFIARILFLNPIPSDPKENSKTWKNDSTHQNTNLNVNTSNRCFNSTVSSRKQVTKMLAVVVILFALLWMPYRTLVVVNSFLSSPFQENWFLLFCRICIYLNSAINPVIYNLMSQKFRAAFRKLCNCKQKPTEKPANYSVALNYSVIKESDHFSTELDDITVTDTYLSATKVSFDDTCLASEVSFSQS
Summary of the method: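 Cells 2000/well, 10% FCS, 18 h 33.5C/5% CO2 → fluo-8 Ca dye, RT 30 min–1.5 h → FDSS baseline 10 × 1 s → compound added → 230 cycles (1 s/cycle) agonist mode. TRH controls.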

[16] = Nrf2 qHTS screen for inhibitors: Validation (AID 493153; active means well fitted inhibition curve with a large enough effect in the main read-out, with a control signal flat, not every such curve was filed as active); settings: viability change: measured here: cytotoxicity max response
Summary of the method: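 Luminescence from an ARE-firefly luciferase reporter in A549 cells gives Nrf2 inhibition; an earlier CellTiter-Fluor fluorescent read flags cytotoxicity. Cells in 5% FBS OPTI-MEM received compound dilution series for 18-24 h at 37°C.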

[17] = qHTS for Inhibitors of Cell Surface uPA Generation: Validation Assay (AID 493164); further: 0% is about no effect
Summary of the method: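 RAW 264.7 cells (4000/well) were plated overnight, then exposed for 18 h at 37 C, 5% CO2 to compounds in a 7-point 1:5 titration (2.45 nM–38.3 uM final). Intracellular ATP was read by ATP-Lite luminescence.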

[18] = Quantitative high throughput screen for delayed death inhibitors of the malarial parasite plastid, 96 hour incubation (AID 488745);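 further: luciferase-expressing P. falciparum in erythrocytes at 2% hematocrit and 0.1% parasitemia; series mostly up to about 29 µM; on the % scale 0 is the no-effect control and ±100 the full control effect; nearly all actives have a fitted effect of over 70% in size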
Summary of the method: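 Infected erythrocytes were added to compound in Albumax-supplemented RPMI 1640 at 0.1% parasitemia and 2% hematocrit (final), incubated 96 h at 37 C under 5% CO2, then luciferase reagent was added and luminescence measured.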

[19] = Quantitative high throughput screen for delayed death inhibitors of the malarial parasite plastid, 48 hour incubation (AID 488752); further: on the % scale 0 is the no-effect control and ±100 the full control effect; nearly all actives have a fitted effect of over 65% in size
Summary of the method: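 Readout is firefly luciferase luminescence from a reporter integrated into the parasite genome, with lower signal taken as inhibited growth. Infected red cells (0.1% parasitemia, 2% hematocrit final) are cultured with compound for one 48 h cycle at 37 C.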

[20] = target: ATP-dependent 6-phosphofructokinase (Trypanosoma brucei brucei) (UniProt O15648); assay: qHTS Assay to Find Inhibitors of T. brucei phosphofructokinase: hit validation (AID 492961);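 further: luminescence reports ADP formed as PFK phosphorylates fructose-6-phosphate with ATP; series mostly up to about 51 µM; on the % scale 0 is the no-effect control and ±100 the full control effect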
Chain of ATP-dependent 6-phosphofructokinase (Trypanosoma brucei brucei) (O15648 whole entry, looked up): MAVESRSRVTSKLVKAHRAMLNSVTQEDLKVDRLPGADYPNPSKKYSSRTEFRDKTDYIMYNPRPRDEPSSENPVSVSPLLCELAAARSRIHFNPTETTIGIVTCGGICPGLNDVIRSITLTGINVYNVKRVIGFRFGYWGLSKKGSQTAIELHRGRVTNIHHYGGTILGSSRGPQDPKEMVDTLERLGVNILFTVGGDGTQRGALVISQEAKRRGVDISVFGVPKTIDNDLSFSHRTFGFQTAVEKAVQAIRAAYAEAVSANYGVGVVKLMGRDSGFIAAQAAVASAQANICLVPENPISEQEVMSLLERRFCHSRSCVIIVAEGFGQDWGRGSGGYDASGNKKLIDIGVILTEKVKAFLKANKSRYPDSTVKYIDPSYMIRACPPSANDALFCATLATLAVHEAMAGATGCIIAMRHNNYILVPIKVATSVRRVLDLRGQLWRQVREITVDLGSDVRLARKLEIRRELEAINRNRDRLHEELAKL
Summary of the method: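 Inhibition of parasite PFK is measured as reduced ADP formation, quantified via luciferase after ATP depletion. Assay used 0.1 mM ATP, 0.5 mM F6P, 1.25 nM enzyme, 45 min incubation.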

COc1cccc(-c2cc(=O)c3ccccc3o2)c1N
active: Potency [14] 2.91 µM
-8.39%: viability change [16]
inactive: outcome [1] | outcome [2] | outcome [3] | outcome [4] | Potency [5] | Potency [6] | outcome [7] | Potency [8] | Potency [9] | outcome [10] | outcome [11] | outcome [12] | outcome [13] | activation [15] -3.44% | outcome [16] | outcome [17]

CCN(CC)CCOC(=O)c1ccc(N)cc1
inactive: outcome [1] | outcome [2] | outcome [3] | outcome [4] | Potency [18] | outcome [19] | Potency [5] | Potency [6] | outcome [7] | Potency [8] | Potency [9] | outcome [10] | outcome [11] | outcome [12] | outcome [13] | outcome [20] | Potency [14] | activation [15] -0.312% | outcome [16] | outcome [17]
0.523%: viability change [16]

CC(=O)N[C@@H](CS)C(=O)O
inactive: outcome [1] | outcome [2] | outcome [3] | outcome [4] | Potency [18] | outcome [19] | Potency [5] | Potency [6] | outcome [7] | Potency [8] | Potency [9] | outcome [10] | outcome [11] | outcome [12] | outcome [20] | Potency [14] | outcome [16] | outcome [17]
13.1%: viability change [16]

O=C1NC(=O)C(c2ccccc2)(c2ccccc2)N1
inactive: outcome [1] | outcome [2] | outcome [3] | outcome [4] | Potency [18] | outcome [19] | Potency [5] | Potency [6] | outcome [7] | Potency [8] | Potency [9] | outcome [10] | outcome [11] | outcome [12] | outcome [13] | Potency [14] | activation [15] 0.438% | outcome [16] | outcome [17]
-3.24%: viability change [16]

CCN(CC)CCNC(=O)c1ccc(N)cc1
-14%: viability change [16]
inactive: outcome [1] | outcome [2] | outcome [3] | outcome [4] | Potency [18] | outcome [19] | Potency [5] | Potency [6] | Potency [8] | Potency [9] | outcome [10] | outcome [12] | outcome [13] | Potency [14] | outcome [16] | outcome [17]

CCCCCN(C)CCC(O)(P(=O)(O)O)P(=O)(O)O
-4.22%: viability change [16]
inactive: outcome [1] | outcome [2] | outcome [3] | outcome [4] | Potency [5] | Potency [6] | outcome [7] | Potency [8] | Potency [9] | outcome [10] | outcome [12] | outcome [13] | outcome [20] | Potency [14] | outcome [16] | outcome [17]

CC1(C)O[C@H]2C[C@@H]3[C@H]4CCC5=CC(=O)C=C[C@]5(C)[C@@]4(F)[C@@H](O)C[C@]3(C)[C@]2(C(=O)CO)O1
inactive: outcome [20]

CCn1cc(C(=O)O)c(=O)c2ccc(C)nc21
inactive: outcome [1] | outcome [2] | outcome [3] | outcome [4] | Potency [5] | Potency [6] | Potency [9] | outcome [10] | outcome [12] | outcome [13] | Potency [14] | outcome [17]

COC(=O)[C@@H]1[C@H]2C[C@H]3c4[nH]c5ccccc5c4CCN3C[C@@H]2CC[C@@H]1O
inactive: outcome [1] | outcome [2] | outcome [4] | Potency [18] | outcome [19] | Potency [5] | Potency [6] | Potency [8] | Potency [9] | outcome [10] | outcome [11] | outcome [12] | outcome [13] | Potency [14] | activation [15] 0.625% | outcome [16] | outcome [17]
2.98%: viability change [16]

CC1=C(/C=C/C(C)=C/C=C/C(C)=C/C(=O)Nc2ccc(O)cc2)C(C)(C)CCC1
inactive: outcome [1] | outcome [2] | outcome [4] | outcome [7] | Potency [8] | outcome [10] | outcome [12] | outcome [20] | Potency [14] | activation [15] -0.438% | outcome [17]
active: Potency [9] 39.8 µM

O=C(O)c1c(Cl)c(Cl)c(Cl)c(Cl)c1-c1c2cc(I)c(=O)c(I)c-2oc2c(I)c(O)c(I)cc12
inactive: outcome [20]
